In PubChem BioAssay (NCATS):
Values without a mark were called inactive. Results filed as inconclusive are left out. Entries that show only a call come without a potency. For some of these results: Results with a measured potency or affinity are listed apart. Calls of active or inactive are those of the source. Unless noted, the rule behind the calls is not given here.

Experiments:
[1] = Ebola virus entry assay, green fluorescence channel
[2] = Ebola virus entry assay, blue channel fluorescence
[3] = Ebola virus entry assay, ratio channel
[4] = Ebola virus entry assay, reporter ratio channel; Channel type: primary
[5] = Ebola virus entry assay, blue channel (ratio component)
[6] = qHTS assay for measurement of the activity of small molecule inhibitors on Zika virus induced Caspase-3 activity in human iPSC derived neural progenitor cells (hNPCs) (AID 1224857; active = well fitted inhibition curve with a large enough effect; note: nearly all actives have a fitted effect of over 65% in size); details: hNPCs ZIKV-induced caspase-3/7, Caspase-Glo luminescence, 6 h; series mostly up to 45.7 µM
Summary of the method: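 Caspase-3/7 induction by a 6-hour ZIKV infection was quantified with a luminescent Caspase-Glo 3/7 reagent incubated 30 minutes at room temperature. Compounds were preincubated with hNPCs for 1 hour; inhibition was calculated against uninfected and infected control wells.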

[7] = qHTS assay for measurement of the activity of small molecule inhibitors on Zika virus induced Caspase-3 activity in human astrocytoma cells (AID 1224859; active = well fitted inhibition curve with a large enough effect); details: SNB-19 ZIKV-induced caspase-3/7, luminescence, 6 h; series mostly up to 45.7 µM
Summary of the method: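 In SNB-19 cells plated at 250 cells/well and grown 16-20 h, compounds were applied 1 h before ZIKV (2 FFU/cell). Six hours later caspase-3/7 luminescence was recorded.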

## CCCC(=O)OC[C@@H](OC(=O)CCC)[C@@H](OC(=O)CCC)[C@H](Cn1c2nc(=O)[nH]c(=O)c-2nc2cc(C)c(C)cc21)OC(=O)CCC
[1]
  efficacy: 140%
[2]
  outcome: inactive
[3]
  outcome: inactive
[4]
  outcome: inactive
[5]
  outcome: inactive

## C#C[C@]1(O)CC[C@H]2[C@@H]3[C@H](C)CC4=C(CCC(=O)C4)[C@H]3CC[C@@]21C
[1]
  efficacy: 42.7%
[2]
  outcome: inactive
[3]
  AC50: 15.8 µM (active)
[4]
  AC50: 15.8 µM (active)
[5]
  outcome: inactive

## c1cnc(N2CCN(Cc3ccc4c(c3)OCO4)CC2)nc1
[1]
  efficacy: 47.2%
[2]
  outcome: inactive
[3]
  outcome: inactive
[4]
  outcome: inactive
[5]
  outcome: inactive

## O=C(CCCN1CCN(c2ccccn2)CC1)c1ccc(F)cc1
[1]
  efficacy: 28.5%
[2]
  outcome: inactive
[3]
  outcome: inactive
[4]
  outcome: inactive
[5]
  outcome: inactive

## Nc1ccc2c(c1)CN1C(=O)c3ccccc3C1=N2
[1]
  efficacy: 64.3%
[2]
  outcome: inactive
[3]
  outcome: inactive
[4]
  outcome: inactive
[5]
  outcome: inactive

## CCCCC/C=C\C/C=C\CCCCCCCC(=O)NC(C)c1ccccc1 (centres undefined)
[1]
  efficacy: 130%
[2]
  outcome: inactive
[3]
  outcome: inactive
[4]
  AC50: 39.8 µM (active)
[5]
  outcome: inactive

## CCC(=O)O[C@]1(C(=O)COC)[C@@H](C)C[C@H]2[C@@H]3CCC4=CC(=O)C=C[C@]4(C)C3(F)[C@@H](O)C[C@@]21C (some centres undefined)
[1]
  efficacy: 67.5%
[2]
  outcome: inactive
[3]
  AC50: 7.94 µM (active)
[4]
  outcome: inactive
[5]
  outcome: inactive

## COC(=O)Nc1nc2ccc(Sc3ccccc3)cc2[nH]1
[1]
  efficacy: 73.8%
[2]
  outcome: inactive
[3]
  AC50: 4.47 µM (active)
[4]
  AC50: 4.47 µM (active)
[5]
  outcome: inactive

## Nc1cc(C(F)(F)F)ccc1S
[1]
  efficacy: -31.2%
[2]
  outcome: inactive
[3]
  outcome: inactive
[4]
  outcome: inactive
[5]
  outcome: inactive

## CC(=O)N(CC(=O)N(C)C)c1ccccc1
[1]
  efficacy: 35.3%
[2]
  outcome: inactive
[3]
  outcome: inactive
[4]
  outcome: inactive
[5]
  outcome: inactive

## CCCCCOc1ccccc1/C(=C\SC)n1ccnc1
[1]
  efficacy: 106%
[2]
  outcome: inactive
[3]
  outcome: inactive
[4]
  outcome: inactive
[5]
  outcome: inactive

## CC1(C)O[C@@H]2C[C@H]3[C@@H]4C[C@H](F)C5=CC(=O)C=C[C@]5(C)[C@H]4[C@@H](O)C[C@]3(C)[C@]2(C(=O)CO)O1
[1]
  efficacy: 79.9%
[2]
  outcome: inactive
[3]
  outcome: inactive
[4]
  outcome: inactive
[5]
  outcome: inactive

## O=C(NCC1CN(c2ccc(N3CCOCC3=O)cc2)C(=O)O1)c1ccc(Cl)s1 (centres undefined)
[1]
  efficacy: 23%
[2]
  outcome: inactive
[3]
  outcome: inactive
[4]
  outcome: inactive
[5]
  outcome: inactive

## COc1ccc(-c2nc3ccc(C4=NNC(=O)CC4C)cc3[nH]2)cc1 (centres undefined)
[1]
  efficacy: 23.5%
[2]
  outcome: inactive
[3]
  AC50: 14.1 µM (active)
[4]
  AC50: 14.1 µM (active)
[5]
  outcome: inactive

## CC(C)(C)CC(=O)OCC(=O)[C@@]1(O)CC[C@H]2[C@@H]3CCC4=CC(=O)C=C[C@]4(C)[C@H]3[C@@H](O)C[C@@]21C
[1]
  efficacy: 47.7%
[2]
  outcome: inactive
[3]
  outcome: inactive
[4]
  AC50: 28.2 µM (active)
[5]
  outcome: inactive

## C=C1C(=C/C=C2\CCC[C@]3(C)[C@@H]([C@H](C)/C=C/[C@@H](O)C4CC4)CC[C@@H]23)C[C@@H](O)C[C@@H]1O
[1]
  efficacy: 59.6%
[2]
  outcome: inactive
[3]
  outcome: inactive
[4]
  AC50: 39.8 µM (active)
[5]
  outcome: inactive

## CCOCCn1c(N2CCCN(C)CC2)nc2ccccc21
[1]
  efficacy: 58.4%
[2]
  outcome: inactive
[3]
  outcome: inactive
[4]
  AC50: 39.8 µM (active)
[5]
  outcome: inactive

## O=C(COc1ccc(Cl)cc1)N1CCN(Cc2ccc3c(c2)OCO3)CC1
[1]
  efficacy: 71.8%
[2]
  outcome: inactive
[3]
  outcome: inactive
[4]
  AC50: 39.8 µM (active)
[5]
  outcome: inactive

## CC[N+](CC)(CC)CCOc1ccc(/C=C/c2ccccc2)cc1
[1]
  efficacy: 64.2%
[2]
  outcome: inactive
[3]
  outcome: inactive
[4]
  AC50: 39.8 µM (active)
[5]
  outcome: inactive

## CCOC(=O)OC(C)OC(=O)[C@@H]1N2C(=O)[C@@H](NC(=O)[C@H](N)c3ccccc3)[C@H]2SC1(C)C (some centres undefined)
[1]
  efficacy: 47.6%
[2]
  outcome: inactive
[3]
  outcome: inactive
[4]
  outcome: inactive
[5]
  outcome: inactive

## COc1ccc(S(=O)(=O)N2c3ccc(Cl)cc3[C@@](O)(c3ccccc3Cl)[C@H]2C(=O)N2CCC[C@@H]2C(N)=O)cc1OC
[1]
  efficacy: 45%
[2]
  AC50: 10 µM (active)
[3]
  AC50: 10 µM (active)
[4]
  AC50: 10 µM (active)
[5]
  outcome: inactive

## CN1CCOC(c2ccccc2)c2ccccc2C1 (centres undefined)
[1]
  efficacy: 45.6%
[2]
  outcome: inactive
[3]
  outcome: inactive
[4]
  AC50: 39.8 µM (active)
[5]
  outcome: inactive

## NCCc1ccc(O)c(O)c1
[1]
  efficacy: 28.6%
[2]
  outcome: inactive
[3]
  outcome: inactive
[4]
  outcome: inactive
[5]
  outcome: inactive

## C[C@@H]1C[C@H]2[C@@H]3CCC4=CC(=O)C=C[C@]4(C)[C@@]3(F)[C@@H](O)C[C@]2(C)[C@@]1(O)C(=O)COC(=O)c1ccncc1
[1]
  efficacy: 33.7%
[2]
  outcome: inactive
[3]
  outcome: inactive
[4]
  AC50: 39.8 µM (active)
[5]
  outcome: inactive

## O=C(Nc1ccc([N+](=O)[O-])cc1)Nc1ccc([N+](=O)[O-])cc1
[1]
  efficacy: -37.1%
[2]
  outcome: inactive
[3]
  outcome: inactive
[4]
  outcome: inactive
[5]
  outcome: inactive

## CC(C)NCCCC1(C(N)=O)c2ccccc2-c2ccccc21
[1]
  efficacy: 42.8%
[2]
  outcome: inactive
[3]
  outcome: inactive
[4]
  outcome: inactive
[5]
  outcome: inactive

## C[C@]12CCC(=O)C=C1CC[C@@H]1[C@@H]2CC[C@@]2(C)[C@H]1CC[C@]2(O)C(=O)CO
[1]
  efficacy: 55.8%
[2]
  outcome: inactive
[3]
  outcome: inactive
[4]
  outcome: inactive
[5]
  outcome: inactive

## CCC(=O)O[C@]1(C(=O)SCF)[C@H](C)C[C@H]2[C@@H]3C[C@H](F)C4=CC(=O)C=C[C@]4(C)[C@@]3(F)[C@@H](O)C[C@@]21C
[1]
  efficacy: 69.2%
[2]
  outcome: inactive
[3]
  outcome: inactive
[4]
  outcome: inactive
[5]
  outcome: inactive

## Nc1ccc(C(=O)N2CC3CC(CN(Cc4ccccc4)C3)C2)cc1
[1]
  efficacy: 68.8%
[2]
  outcome: inactive
[3]
  outcome: inactive
[4]
  AC50: 31.6 µM (active)
[5]
  outcome: inactive

## O=C1OC2(c3ccc(O)cc3Oc3cc(O)ccc32)c2ccccc21
[1]
  AC50: 25.1 µM (active)
[2]
  outcome: inactive
[3]
  AC50: 7.94 µM (active)
[4]
  AC50: 7.94 µM (active)
[5]
  outcome: inactive

## O=C(Nc1ccc(S(=O)(=O)N2CCOCC2)cc1)c1cc(Cl)ccc1NS(=O)(=O)c1ccc(Cl)s1
[1]
  efficacy: 119%
[2]
  outcome: inactive
[3]
  outcome: inactive
[4]
  AC50: 39.8 µM (active)
[5]
  outcome: inactive

## Oc1ccc(/C=C/c2cc(O)cc(O)c2)cc1
[1]
  efficacy: 48.9%
[2]
  outcome: inactive
[3]
  outcome: inactive
[4]
  outcome: inactive
[5]
  outcome: inactive

## CCOC(=O)OCC/C(SC(=O)OCC)=C(\C)N(C=O)Cc1cnc(C)nc1N
[1]
  efficacy: 26.7%
[2]
  outcome: inactive
[3]
  outcome: inactive
[4]
  outcome: inactive
[5]
  outcome: inactive

## NS(=O)(=O)c1ccc(N2CCCCS2(=O)=O)cc1
[1]
  efficacy: -36.2%
[2]
  outcome: inactive
[3]
  outcome: inactive
[4]
  outcome: inactive
[5]
  outcome: inactive

## c1ccc(CNCCNCc2ccccc2)cc1
[1]
  efficacy: 55.2%
[2]
  outcome: inactive
[3]
  outcome: inactive
[4]
  AC50: 25.1 µM (active)
[5]
  outcome: inactive

## COc1cc2c(cc1OC)C(C(C(=O)N(CCc1ccc(OC)c(OC)c1OC)CCc1ccc(OC)c(OC)c1OC)c1ccccc1)=NCC2 (centres undefined)
[1]
  efficacy: 62.1%
[2]
  outcome: inactive
[3]
  AC50: 11.2 µM (active)
[4]
  AC50: 11.2 µM (active)
[5]
  outcome: inactive

## COc1cc(C[C@@H](C)N)c(OC)cc1C
[1]
  efficacy: 32.9%
[2]
  AC50: 35.5 µM (active)
[3]
  outcome: inactive
[4]
  AC50: 35.5 µM (active)
[6]
  Potency: inactive
[7]
  outcome: inactive

## CC(=O)OCC(=O)[C@@]1(O)CC[C@H]2[C@@H]3CCC4=CC(=O)C=C[C@]4(C)[C@H]3[C@@H](O)C[C@@]21C
[1]
  efficacy: -46.1%
[2]
  outcome: inactive
[3]
  outcome: inactive
[4]
  outcome: inactive
[5]
  outcome: inactive

## CC/C(=C(/CC)c1ccc(O)cc1)c1ccc(O)cc1
[1]
  efficacy: 26.9%
[2]
  outcome: inactive
[3]
  outcome: inactive
[4]
  outcome: inactive
[5]
  outcome: inactive

## COC[C@@H](c1ccc(C(F)(F)F)cc1)N1CCN(C2(C)CCN(C(=O)c3c(C)ncnc3C)CC2)C[C@H]1C
[1]
  efficacy: 69.2%
[2]
  outcome: inactive
[3]
  AC50: 25.1 µM (active)
[4]
  AC50: 25.1 µM (active)
[5]
  outcome: inactive

## CN(C(=O)CCCOc1ccc2[nH]c(=O)ccc2c1)C1CCCCC1
[1]
  efficacy: 72.6%
[2]
  outcome: inactive
[3]
  outcome: inactive
[4]
  outcome: inactive
[5]
  outcome: inactive

## CC#C[C@]1(O)CC[C@H]2[C@@H]3C[C@H](C)C4=CC(=O)CC[C@]4(C)[C@H]3CC[C@@]21C
[1]
  efficacy: 83.4%
[2]
  outcome: inactive
[3]
  outcome: inactive
[4]
  AC50: 39.8 µM (active)
[5]
  outcome: inactive
[6]
  Potency: inactive
[7]
  outcome: inactive

## CC(N)C(=O)OC(C)(C)Cc1ccc(Cl)cc1 (centres undefined)
[1]
  efficacy: 77%
[2]
  AC50: 15.8 µM (active)
[3]
  AC50: 14.1 µM (active)
[4]
  AC50: 14.1 µM (active)
[6]
  Potency: inactive

## CCCCC(=O)O[C@]1(C(=O)CO)CC[C@H]2[C@@H]3CCC4=CC(=O)CC[C@]4(C)[C@H]3[C@@H](O)C[C@@]21C
[1]
  efficacy: 66.7%
[2]
  outcome: inactive
[3]
  outcome: inactive
[4]
  outcome: inactive
[5]
  outcome: inactive

## CN1[C@@H]2CC[C@H]1CC(OC(=O)c1cc(Cl)cc(Cl)c1)C2 (some centres undefined)
[1]
  efficacy: 82.4%
[2]
  AC50: 25.1 µM (active)
[3]
  AC50: 28.2 µM (active)
[4]
  AC50: 28.2 µM (active)
[6]
  Potency: inactive
[7]
  outcome: inactive
